Active and inactive are the calls of the source. Unless noted, how the calls were made is not given here.
How the values were obtained:
[1] = resazurin metabolic signal in HepG2 cells – cell-based, resazurin fluorescence, 24 h, PK04 Diversity Set, profiling panel (AID 1172); settings: HepG2 viability, higher = more signal; further: test concentration not given here
[2] = budding yeast growth changes without added modifier – OD600, strain BY4716, 24 h, basal condition, primary screen (AID 1173); settings: S. cerevisiae BY4716 growth, OD600, 24 h; higher = more signal, called active from +8 up or from −8 down
[3] = viability profiling in MM1S myeloma cells – cell-based, resazurin fluorescence, basal, 24 h, PK04 Diversity Set, profiling panel (AID 1174); settings: higher = more signal, called active from +8 up or from −8 down;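 further: MM1S multiple myeloma cell line; test concentration not given here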
[4] = biological target: Dihydroorotate dehydrogenase (quinone), mitochondrial (Plasmodium falciparum (isolate 3D7)) (UniProt Q08210); test: inhibition of P. falciparum DHODH – biochemical, C-terminal His tag, absorbance 600 nm, primary screen (AID 1175); settings: PfDHODH enzyme, DCIP absorbance 600 nm; higher = more signal, called active from +8 up or from −8 down;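 further: recombinant parasite enzyme with a five histidine tag at its C terminus; test concentration not given here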
[5] = inhibition of PAO1 biofilm formation – strain PAO1, LB-PBS medium, absorbance 600 nm, primary screen (AID 1176); further: test concentration not given here; settings: P. aeruginosa PAO1 growth/biofilm, A600, 12 h; higher = more signal
[6] = growth modulation of vineyard yeast isolate – strain RM11-1a, OD600, basal, 24 h, primary screen (AID 1177);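 further: cultures grown under basal conditions with no added stressor; test concentration not given here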; settings: S. cerevisiae RM11-1a growth, OD600, 24 h; higher = more signal, called active from +8 up or from −8 down
[7] = growth of efflux-deficient E. coli DRC39 – strain DRC39, OD650, 24 h, E. coli filamentation inducers, primary screen (AID 1178);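 further: growth measured as culture turbidity by optical density at 650 nm; test concentration not given here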; settings: E. coli DRC39 acrAB, higher = more signal, called active from +8 up or from −8 down
[8] = growth of efflux-deficient E. coli DRC39 – strain DRC39, OD650, 48 h, E. coli filamentation inducers, primary screen (AID 1179);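 further: screen aims at cell division blockers that make cells filament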; settings: E. coli DRC39 delta-acrAB growth, higher = more signal, called active from +8 up or from −8 down
[9] = viability profiling in RPMI8226 myeloma cells – cell-based, resazurin fluorescence, basal, 24 h, PK04 Diversity Set, profiling panel (AID 1180); settings: higher = more signal;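 further: RPMI8826 multiple myeloma cell line at 5000 cells per well; test concentration not given here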
[10] = biological target: E3 ubiquitin-protein ligase XIAP (Homo sapiens) (UniProt P98170); test: small molecules binding XIAP protein – biophysical, small-molecule microarray, fluorescence 635 nm, primary screen (AID 1181); settings: higher = more signal;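 further: score merges 667 nm emission and signal to noise over triplicate slides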
Sequence of E3 ubiquitin-protein ligase XIAP (Homo sapiens) (P98170 whole entry, looked up): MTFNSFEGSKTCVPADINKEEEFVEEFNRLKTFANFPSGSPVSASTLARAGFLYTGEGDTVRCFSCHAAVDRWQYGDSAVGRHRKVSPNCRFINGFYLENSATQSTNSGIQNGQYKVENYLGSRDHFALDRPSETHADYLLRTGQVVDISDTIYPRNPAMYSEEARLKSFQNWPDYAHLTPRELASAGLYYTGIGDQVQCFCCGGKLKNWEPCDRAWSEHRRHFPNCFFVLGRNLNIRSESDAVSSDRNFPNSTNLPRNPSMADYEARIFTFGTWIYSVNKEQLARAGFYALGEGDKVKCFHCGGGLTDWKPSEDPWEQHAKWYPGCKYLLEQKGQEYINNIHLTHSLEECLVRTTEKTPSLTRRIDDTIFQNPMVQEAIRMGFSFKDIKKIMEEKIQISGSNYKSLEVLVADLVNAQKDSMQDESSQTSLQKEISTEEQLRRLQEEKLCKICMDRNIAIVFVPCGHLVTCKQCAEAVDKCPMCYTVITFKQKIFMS

Sequence of Dihydroorotate dehydrogenase (quinone), mitochondrial (Plasmodium falciparum (isolate 3D7)) (Q08210 whole entry, looked up): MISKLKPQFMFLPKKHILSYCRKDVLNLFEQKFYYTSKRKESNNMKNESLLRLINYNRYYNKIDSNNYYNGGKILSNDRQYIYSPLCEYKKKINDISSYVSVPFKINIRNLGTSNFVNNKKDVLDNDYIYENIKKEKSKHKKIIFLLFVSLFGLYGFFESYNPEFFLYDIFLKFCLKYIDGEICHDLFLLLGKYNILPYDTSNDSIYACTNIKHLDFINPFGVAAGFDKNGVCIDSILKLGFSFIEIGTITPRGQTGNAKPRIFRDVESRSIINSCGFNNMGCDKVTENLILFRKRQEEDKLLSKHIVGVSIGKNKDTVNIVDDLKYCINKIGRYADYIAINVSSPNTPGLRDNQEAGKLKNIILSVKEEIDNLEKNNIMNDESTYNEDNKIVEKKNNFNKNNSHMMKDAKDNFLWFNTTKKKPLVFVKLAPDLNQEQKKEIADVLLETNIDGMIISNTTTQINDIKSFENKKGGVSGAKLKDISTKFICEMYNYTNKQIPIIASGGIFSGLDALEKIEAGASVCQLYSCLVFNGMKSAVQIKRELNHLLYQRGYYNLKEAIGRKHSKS

| Compound | z-score [1] | z-score [2] | z-score [3] | composite z-score [4] | z-score [5] | z-score [6] | z-score [7] | z-score [8] | z-score [9] | composite z-score [10] |
| --- | --- | --- | --- | --- | --- | --- | --- | --- | --- | --- |
| [N-]=[N+]=NCc1ccccc1C[C@@]1(C(=O)NCC(O)CO)N=C(c2ccc(OCCCO)cc2)O[C@@H]1c1ccccc1CN=[N+]=[N-] (stereo not given in full) | 0.376 | -0.247 (inactive) | -1.3 (inactive) | 0.34 (inactive) | 2.33 (inactive) | 0.0651 (inactive) | 0.322 (inactive) | -0.0665 (inactive) | -1.03 | -0.377 |
| CCCNC(=O)[C@@H]1c2ccccc2C(=O)N(Cc2ccccc2)[C@H]1c1ccc(CO)cc1 | -0.898 | 0.215 (inactive) | 0.0254 (inactive) | 0.939 (inactive) | 1.27 (inactive) | 0.797 (inactive) | -0.229 (inactive) | -0.969 (inactive) | 0.477 | -0.276 |
| Cc1ccccc1C(O)C1C=CC2C(=O)N(C)C(=O)C2N1Nc1ccccc1 (stereo not given) | -1.19 | -0.532 (inactive) | -1.32 (inactive) | -0.513 (inactive) | 1.07 (inactive) | -0.547 (inactive) | -0.688 (inactive) | -0.611 (inactive) | -1.61 | 0.179 |
| COc1ccc([Si](C)(C)[C@@H]2[C@@H](CC(=O)N(CCO)Cc3ccccc3)O[C@]3(C(=O)N(C)c4ccccc43)[C@H]2C)cc1 | -1.36 | -0.599 (inactive) | -1.64 (inactive) | -0.688 (inactive) | 0.708 (inactive) | 0.975 (inactive) | -0.284 (inactive) | -0.896 (inactive) | -1.49 | -0.0853 |
| CC(C)NC(=O)[C@@H]1c2ccccc2C(=O)N(Cc2ccccc2)[C@H]1c1ccc(CO)cc1 | -0.043 | 0.349 (inactive) | -0.889 (inactive) | 0.0505 (inactive) | 0.292 (inactive) | -0.714 (inactive) | 0.0003 (inactive) | -0.176 (inactive) | -0.239 | -0.0473 |
| C=C(CCCC)/C(=C/C[C@H](OC(C)=O)c1ccc(CO)o1)c1cnc2ccccc2c1 | -0.0826 | -0.143 (inactive) | -0.735 (inactive) | -6.03 (inactive) | 1.58 (inactive) | 1.66 (inactive) | 0.18 (inactive) | 0.284 (inactive) | 0.137 | 0.0426 |
| COCC(=C=CC[C@@H](O)c1ccc(CO)o1)CCO | 0.59 | -3.07 (inactive) | 0.698 (inactive) | -9.96 (active) | 0.862 (inactive) | -3.85 (inactive) | 1.13 (inactive) | 1.1 (inactive) | 0.529 | 0.116 |
| CC(=O)C1=CCC(c2ccccc2)N(S(=O)(=O)c2ccc(C)cc2)C1 (stereo not given) | -0.0399 | 0.832 (inactive) | -0.551 (inactive) | 0.746 (inactive) | 0.533 (inactive) | 0.227 (inactive) | 0.422 (inactive) | 0.0116 (inactive) | -0.809 | -0.0773 |
| CCN(CC)c1ccc(N2CC=CC34O[C@@H]5/C=C\CCCOC(=O)C5[C@H]3C(=O)N(C(CO)C(C)C)[C@@H]4C2=O)cc1 (stereo not given in full) | -0.211 | 0.282 (inactive) | -0.2 (inactive) | -0.952 (inactive) | -0.36 (inactive) | 0.831 (inactive) | -0.0034 (inactive) | 0.0801 (inactive) | -0.0389 | 0.336 |
| COc1ccc(CCNC(=O)[C@@H]2c3ccccc3C(=O)N(Cc3ccc(OC(F)(F)F)cc3)[C@H]2c2ccc(CO)cc2)cc1 | 0.697 | -0.484 (inactive) | -0.0601 (inactive) | 0.274 (inactive) | 1.52 (inactive) | -0.419 (inactive) | -0.344 (inactive) | -1.06 (inactive) | 0.53 | -0.228 |
| N#Cc1ccc(NN2C(C(O)C3CCCCC3)C=CC3C(=O)N(c4ccccc4)C(=O)C32)cc1 (stereo not given) | -0.779 | -0.394 (inactive) | -0.668 (inactive) | -0.177 (inactive) | 1.14 (inactive) | -0.28 (inactive) | -0.427 (inactive) | -0.673 (inactive) | -0.848 | 0.262 |
| [N-]=[N+]=NCc1ccccc1C[C@]1(C(=O)NCCN2CCOCC2)N=C(c2ccc(OCCCO)cc2)O[C@H]1c1ccccc1N=[N+]=[N-] | -0.854 | -0.318 (inactive) | -0.739 (inactive) | 0.345 (inactive) | 1.57 (inactive) | 0.145 (inactive) | 1.73 (inactive) | 1.08 (inactive) | -1.85 | 0.317 |
| CCCCCCc1nc(CCCc2cc3c(c(CCCCCC)n2)[Si](C(C)C)(C(C)C)OC3)cc2c1[Si](C(C)C)(C(C)C)OC2 | -0.0097 | -0.528 (inactive) | 0.129 (inactive) | -2.32 (inactive) | 0.374 (inactive) | 0.539 (inactive) | -0.214 (inactive) | -0.728 (inactive) | -0.655 | -0.0829 |
| COc1ccc(C#Cc2ccc3c(c2)[C@]2(C(=O)N3)[C@H](C(=O)NC[C@H](O)c3ccccc3)[C@H]3C(=O)O[C@H](c4ccccc4)[C@H](c4ccccc4)N3[C@@H]2c2ccccc2OCCO)cc1 | -1.62 | 1.32 (inactive) | -4.48 (inactive) | -0.0131 (inactive) | 2.4 (inactive) | 2.27 (inactive) | -0.444 (inactive) | -0.849 (inactive) | -5.2 | 0.0297 |
| C=C(CCCC)C(=O)CC[C@H](OC(=O)c1cccnc1)c1cccc(OCCO)c1 | -0.53 | 0.704 (inactive) | -1.29 (inactive) | -0.455 (inactive) | -0.21 (inactive) | 1.7 (inactive) | 0.477 (inactive) | 0.262 (inactive) | -2.01 | -0.0582 |
| CC(C)CNC(=O)[C@@]1(c2ccc([N+](=O)[O-])cc2)CC(=O)N(CC23CC4CC(CC(C4)C2)C3)[C@@H]1c1ccc(CO)cc1I | -2.55 | 0.431 (inactive) | -2.77 (inactive) | 0.989 (inactive) | 1.9 (inactive) | 1.69 (inactive) | -0.507 (inactive) | -0.91 (inactive) | -3.94 | -0.144 |
| Cc1ccc(S[C@]2(C(=O)O)CC(=O)N(C3Cc4ccccc4C3)[C@@H]2c2ccc(CO)cc2I)cc1 | 0.186 | -1.99 (inactive) | -1.95 (inactive) | 0.0058 (inactive) | -0.109 (inactive) | -0.219 (inactive) | 0.602 (inactive) | 0.447 (inactive) | -1.78 | -0.0726 |
| CCCCCCCCCCC(O)C1C=CC2C(=O)N(Cc3ccccc3)C(=O)C2N1n1cnnc1 (stereo not given) | -1.17 | -0.472 (inactive) | -1.39 (inactive) | -1.2 (inactive) | -0.541 (inactive) | -0.623 (inactive) | -0.845 (inactive) | -0.592 (inactive) | -1.15 | -0.0085 |
| COCCOC(=O)N1C(=O)[C@@]2(c3ccccc31)[C@H](c1ccc(O)cc1)N1[C@H](c3ccccc3)[C@H](c3ccccc3)OC(=O)[C@H]1[C@@H]2C(=O)N1CCc2cc(OC)c(OC)cc2C1 | 0.129 | 0.0332 (inactive) | 0.612 (inactive) | -0.888 (inactive) | 0.759 (inactive) | -0.33 (inactive) | 0.919 (inactive) | 1.3 (inactive) | 0.471 | -0.0841 |
| COCC1=C2[C@@H](CCc3ccccc3)OB(O)C[C@@H]2[C@@H]2C(=O)N(Cc3ccccc3)C(=O)[C@@H]2C1 | 0.0373 | -1.69 (inactive) | -0.278 (inactive) | -0.345 (inactive) | -0.177 (inactive) | -1.06 (inactive) | -0.0682 (inactive) | -0.0309 (inactive) | -0.039 | -0.231 |
| COc1ccc(CCN2C(=O)[C@@]3(Cc4ccccc42)c2ccccc2C(=O)N(Cc2ccccc2Cl)[C@H]3c2ccc(CO)cc2)cc1 | -0.349 | -0.542 (inactive) | 0.249 (inactive) | -6.31 (inactive) | 1.57 (inactive) | 0.215 (inactive) | 0.157 (inactive) | 0.353 (inactive) | 0.314 | -0.142 |
| COCCOC(=O)N1C(=O)[C@@]2(c3ccccc31)[C@H](C(=O)Nc1nc3ccccc3s1)[C@H]1C(=O)O[C@H](c3ccccc3)[C@H](c3ccccc3)N1[C@@H]2c1ccc(OCCO)cc1 | 0.353 | 1.42 (inactive) | -0.477 (inactive) | -0.691 (inactive) | 3.49 (inactive) | 1.75 (inactive) | 0.0253 (inactive) | -0.383 (inactive) | -0.162 | 0.0641 |
| C=CCNC(=O)[C@H]1[C@@H]2C(=O)O[C@@H](c3ccccc3)[C@@H](c3ccccc3)N2[C@@H](c2ccc(O)cc2)[C@]12C(=O)N(C(=O)OCCOC)c1ccc(C#CCCO)cc12 | -0.37 | -0.385 (inactive) | 0.695 (inactive) | 1.12 (inactive) | 0.104 (inactive) | 0.681 (inactive) | 0.261 (inactive) | 0.69 (inactive) | 0.665 | -0.272 |
| CC(C)N1C(=O)C[C@@](C(=O)NCc2ccccc2)(c2ccc([N+](=O)[O-])cc2)[C@H]1c1ccc(CO)cc1 | 0.222 | -0.228 (inactive) | 0.0372 (inactive) | 0.41 (inactive) | -0.0528 (inactive) | 0.131 (inactive) | 0.531 (inactive) | 1.23 (inactive) | 1.26 | -0.0543 |
| CCOC(=O)C[C@H]1[C@H](OC(=O)c2ccc(-c3ccccc3)cc2)[C@@H](NC(=O)c2ccc(-c3ccccc3)cc2)c2cc(OCCCO)ccc2N1C(=O)Cc1ccc(OC)cc1 | -0.0995 | 0.353 (inactive) | -0.26 (inactive) | -0.432 (inactive) | 0.432 (inactive) | 0.0873 (inactive) | 0.39 (inactive) | 0.372 (inactive) | -0.361 | -0.123 |
| CCCCC=C[C@@H](NC(=O)c1ccco1)c1ccccc1 | 1 | 1.42 (inactive) | 0.356 (inactive) | 0.559 (inactive) | -0.126 (inactive) | 0.846 (inactive) | 0.358 (inactive) | 0.815 (inactive) | 0.223 | -0.123 |
